Hits are enriched below; roughly 21% of the tested compounds scored in any of these assays.
VP16 counter: Gal4-VP16 reporter inhibition counter-screen. Potency, µM (doses to about 53.6 µM), inactives show top-dose activity, negative = inhibition, most hits filed as inhibitors. hit rate 3.5% among 310,000. Drosophila S2 Gal4-VP16 UAS-luciferase, luminescence, 20 h;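 note: Gal4-VP16 expression switched on by copper sulfate through the metallothionein promoter; potency is the fitted concentration of half-maximal effect; nearly all actives have a fitted effect of over 50% in size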
TDP1 cell noCPT: qHTS for Inhibitors of human tyrosyl-DNA phosphodiesterase 1 (TDP1): qHTS in cells in absence of CPT; DT40 Tdp1-/- hTDP1 cells, no CPT, ATP luminescence, 48 h; Potency, µM (top dose mostly 46.2 µM), for the others: at the top dose activity change, negative = growth inhibition, usual class: inhibitors; hit rate 15% among 420,000; AID 686978, 2013; note: potency is the fitted concentration of half-maximal effect; nearly all actives have a fitted effect of over 55% in size
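Compound effects on proliferation are scored in DT40 Tdp1-/-;hTDP1 cells in the absence of CPT. ATP levels (CellTiter-Glo luminescence) are recorded after a ≥48 hr, 37 °C incubation.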
TDP1 cell CPT: growth inhibition of DT40 Tdp1-/-;hTDP1 cells with camptothecin (screen for TDP1 inhibitors). hit rate 12% among 420,000. AID 686979. Potency, µM (highest dose often 46.2 µM), inactives show at the highest dose activity change, negative = growth inhibition, usual class: inhibitors. chicken DT40 Tdp1-/-;hTDP1 cells + 20 nM CPT, ATP luminescence, 48 h; note: potency is the fitted concentration of half-maximal effect; nearly all actives have a fitted effect of over 55% in size
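Cell growth measured by CellTiter-Glo luminescence after a minimum 48 h, 37 C compound exposure with 20 nM CPT in Tdp1-knockout DT40 cells stably expressing hTDP1, seeded 400/well; qHTS titration format.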
ELG1 DNA repair: inhibitors of ELG1-dependent DNA repair in HEK293T cells | HEK293T ELG1-luciferase reporter, luminescence, 16 h; DNA damage induced by 5-fluorouridine | Potency, µM (doses to about 46.1 µM), for inactives: top-dose activity change, negative = inhibition, actives largely listed as inhibitors | hit rate 2.3% among 330,000 | AID 504467; note: potency is the fitted concentration of half-maximal effect; nearly all actives have a fitted effect of over 55% in size
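5-Fluorouridine DNA damage + compound/DMSO, 2,000 cells/well, 16 h, 37 °C/5% CO2. ONE-Glo, 30 min RT, luminescence. Readout = decrease in reporter signal.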
IL1B secr inh: inflammasome signaling inhibition, IL-1 beta readout. THP-1 LPS/ATP IL-1B secretion, AlphaLISA, 16 h; hits give low values. activity change, % at 57.5 µM. hit rate 4.7% among 360,000. AID 743279; in the data active = activity change below about -50%; inconclusive = mostly about -30% to -49%
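THP-1 cells pretreated 1 hr with compounds (up to 57.5 uM final), then stimulated with LPS (250 ng/mL final) plus ATP (1.25 mM final); secreted IL-1B measured by AlphaLISA after 16 hr, decreased signal indicating inhibition.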
RORgamma inh: ROR gamma (mouse) transcription inhibition; P51450; Drosophila S2 Gal4-RORgamma UAS-luciferase reporter, 20 h; Potency, µM (titrated, usually from 53.6 µM), without a hit: at the top dose activity change, negative = inhibition, most hits filed as inhibitors; hit rate 5.4% among 310,000; note: potency is the fitted concentration of half-maximal effect; nearly all actives have a fitted effect of over 60% in size
Target sequence (P51450 whole entry, looked up, the tested form may be a part): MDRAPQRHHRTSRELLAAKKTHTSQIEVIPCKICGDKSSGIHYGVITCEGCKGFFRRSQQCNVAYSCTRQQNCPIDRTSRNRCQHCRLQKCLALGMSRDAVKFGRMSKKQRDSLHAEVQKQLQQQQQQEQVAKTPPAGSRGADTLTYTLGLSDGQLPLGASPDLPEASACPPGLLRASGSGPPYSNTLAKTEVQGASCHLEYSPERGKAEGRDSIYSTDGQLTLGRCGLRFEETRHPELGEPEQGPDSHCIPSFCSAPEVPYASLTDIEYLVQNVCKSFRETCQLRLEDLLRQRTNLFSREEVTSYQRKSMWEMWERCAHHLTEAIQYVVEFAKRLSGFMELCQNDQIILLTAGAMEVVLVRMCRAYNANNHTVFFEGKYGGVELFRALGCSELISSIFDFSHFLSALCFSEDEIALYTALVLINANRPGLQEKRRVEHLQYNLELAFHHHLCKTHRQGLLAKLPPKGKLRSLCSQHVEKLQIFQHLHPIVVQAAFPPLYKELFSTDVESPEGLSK
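Drosophila Schneider cells stably carrying a metallothionein-driven Gal4 DBD–ROR gamma fusion and a UAS-Photinus luciferase reporter were exposed to compound for 1 hr, then induced with copper sulfate (700 uM final) for 20 hr at ambient temperature before luminescence reading.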
An asterisk follows results filed as active; i = inactive; ? = inconclusive; / = not tested or not shown. Unless noted, calls come from the whole dose curve; as a rule, active = well fitted curve in the direction sought with a large enough effect; inconclusive = small, poorly fitted or top-dose-only effect, or another doubt; inactive = no such curve, though single readings can be large; an effect the other way counts as inactive or inconclusive. % is set by controls: 0 for no effect and ±100 for the full control effect.

SMILES	VP16 counter	TDP1 cell noCPT	TDP1 cell CPT	ELG1 DNA repair	IL1B secr inh	RORgamma inh
O=P(COc1ccccc1)(c1ccccc1)c1ccccc1	-5.7%	-26.6%	-29.9%	0.5%	8.5	39.0%
Cc1ccc2cc(C(c3nnnn3C3CCCC3)N(Cc3ccco3)Cc3cccs3)c(=O)[nH]c2c1 (stereo not given)	-5.5%	?	23.1µM*	?	0.0	4.7%
NC(=O)c1nc(-c2ccccc2)c(-c2ccccc2)[nH]c1=O	/	2.31µM*	0.581µM*	/	-15.0	/
COc1ccc(C2C=C(c3ccccc3)Nc3nnnn32)cc1 (stereo not given)	0.9%	?	-18.4%	?	1.8	7.4%
COc1ccc(NC(=O)CC2C(=O)N(c3ccc(OC)cc3)C(=O)N2Cc2ccc(OC)c(OC)c2)cc1 (stereo not given)	7.4%	-30.2%	-22.2%	0.0%	12.1	0.7%
CC(C)OC(=O)C(=O)NNc1ccccc1	-6.9%	-17.0%	-1.3%	?	18.5	-6.9%
CC1(C)OC(=O)C(=NNc2ccc(Br)cc2)C(=O)O1	-1.6%	?	?	?	-1.8	?
CCO[C@@H]1OC(C(=O)N2CCN(Cc3ccccc3)CC2)=C[C@H](c2ccc(C(F)(F)F)cc2)[C@H]1CCCO	1.9%	?	?	-3.0%	-87.6*	?
COc1ccc(C(C)=O)cc1CC(=O)Nc1ccccc1-c1ccccc1	2.3%	-14.1%	?	11.6µM*	21.2	22.2%
CCCNC(=O)C1CCN(Cc2cc3ccccc3n2Cc2ccccc2)CC1	/	18.4µM*	?	/	/	/
O=[N+]([O-])c1ccc(CSc2nc3ccccc3o2)cc1	-10.0%	-9.3%	0.1%	?	-19.6	-6.5%
COC(=O)CSc1nnc(-c2cccc(O)c2)o1	/	16.2%	24.4%	/	/	/
N#CC1=C(SCC(=O)c2ccccc2)NC2=C(C(=O)CCC2)C1c1ccco1 (stereo not given)	?	2.59µM*	2.91µM*	-13.1%	-97.2*	?
Cc1nc(C(F)(F)F)ccc1C(=O)N1CCC1(C)C(=O)NS(=O)(=O)c1ccc(C(C)(C)C)cc1 (stereo not given)	/	-1.9%	-27.0%	/	1.6	/
COc1cccc(Nc2nc(C(N)CCc3ccccc3)cs2)n1 (stereo not given)	/	?	18.4µM*	/	-87.0*	/
CCC(NC(=O)CNC(=O)c1ccc2c(c1)OCO2)c1ccc(Br)cc1 (stereo not given)	/	-26.7%	-28.0%	-4.7%	-22.7	/
O=C(NCC(O)c1nc2ccccc2[nH]1)c1cc([N+](=O)[O-])ccc1F (stereo not given)	/	?	?	/	-86.6*	/
CC(C)(C)C(=O)[C@@H]1[C@@H]2C(=O)N(c3ccc4c(c3)OCCO4)C(=O)[C@@H]2C2c3ccccc3C=CN21 (stereo not given in full)	4.4%	23.1µM*	?	-1.7%	-5.2	?
Cc1ccc(S(=O)(=O)N2CCN(c3nc(CN4CCCC4)nc4sc(C)c(C)c34)CC2)cc1	/	?	?	-3.3%	?	/
O=C(N/N=C\c1ccc([N+](=O)[O-])o1)c1cncc(Br)c1	?	6.51µM*	4.61µM*	16.4µM*	-79.0*	?
C[C@H](NC(N)=O)C(=O)Nc1ccc(N2CCOCC2)c(S(=O)(=O)Nc2ccc(Cl)cc2)c1	/	?	20.6µM*	2.2%	-0.6	/
Cc1cccc2sc(N(Cc3cccnc3)C(=O)c3cccs3)nc12	/	-16.3%	-7.2%	/	/	/
CCC1=C2CC[C@H]3C(=O)NC(=O)[C@H]3[C@H]2[C@@]2(C)C(=NCC3CC3)OC(=O)N2C1=O	-15.3%	/	/	/	/	-8.6%
COc1ccc(-c2noc(CN(C(=O)c3ccc4c(c3)OCO4)C(C)C)n2)cc1OC	/	?	?	?	-18.5	/
COc1ccc(C2C(C(=O)Nc3ccccc3OC)=C(C)Nc3c(C(=O)Nc4ccccc4)cnn32)c(OC)c1 (stereo not given)	/	?	20.6µM*	/	/	/
COc1ccc(/C=N\NC(=O)c2sccc2C)cc1Cn1nc(C)cc1C	?	?	7.31µM*	?	-12.9	?

From PubChem
